The nature of assay [1]: AP1 Signaling Pathway (AID 357; active = well fitted curve in either direction with a large enough effect, not every such curve was filed as active; note: % is set by controls: 0 for no effect and ±100 for the full control effect). As to conditions: ME-180 AP-1-bla reporter, EGF-induced, beta-lactamase ratio, 5 h; at 38 µM (top of the series). A digest of the protocol:
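ME-180 cells with beta-lactamase reporter under AP-1 response element, stimulated with EC50 EGF; compounds tested in titration series, 5 h at 37 °C. CCF4 substrate added 2.5 h at room temperature; 460/530 nm emission ratio gave %activity and AC50.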

Assay [2] addresses Cytochrome P450 1A2 (Homo sapiens) (UniProt P05177). The assay is described as follows: p450-cyp1a2 (AID 410; calls by dose curve; note: potency is the fitted concentration of half-maximal effect). The settings on record: recombinant CYP1A2, luciferin-ME demethylation, luminescence; series mostly up to 57 µM. A digest of the protocol:
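Luminescent readout of luciferin formed from Luciferin-ME by human CYP1A2; data normalized against complete inhibition by 57 uM furafylline. Enzyme 20nM, substrate 100uM at Km, 100mM KPO4 buffer, 60 min reaction at room temperature.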

Assay [3] can be described thus: NFAT Signaling Pathway (AID 444; active = well fitted curve in either direction with a large enough effect, not every such curve was filed as active;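 note: carbachol stimulus at about its EC50 of 1 µM final; % is set by controls: 0 for no effect and ±100 for the full control effect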). As to conditions: Jurkat NFAT-bla M1, carbachol, beta-lactamase ratio, 5 h; at 38 µM (top of the series). A digest of the protocol:
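Jurkat cells carrying an NFAT-driven β-lactamase reporter and co-transfected muscarinic M1 receptor were treated with compound plus carbachol (1 uM final, an EC50 level) for 5 h at 37 °C. CCF4 loading followed for 1 h at RT; 460/530 nm ratio gave %activity.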

Assay [4] can be described thus: Stat Signaling Pathway (AID 446; active = well fitted curve in either direction with a large enough effect, not every such curve was filed as active;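 note: ME-180 cervical cancer cells given 40 pM IL-6 alongside compound; SIE-controlled beta-lactamase reporter measured as 460/530 nm FRET emission ratio; % is set by controls: 0 for no effect and ±100 for the full control effect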). The settings on record: ME-180 SIE beta-lactamase reporter, IL-6 stimulated, 5 h; at 38 µM (top of the series). The gist of the method: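 ME-180 SIE-bla cells; overnight plating; cpd + IL-6 40 pM, 5 h, 37 C; LiveBLAzer 2.5 h RT; 460/530 nm emission ratio. Normalized to 300 pM IL-6 and 125 nM JAK inhibitor controls.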
For assay [5], the target named is Glucocorticoid receptor (Homo sapiens) (UniProt P04150). The assay is described as follows: GR-GFP Redistribution (AID 450;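 active = compounds whose dose series gives a full or clear partial fitted curve of increased nuclear translocation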; note: potency is the fitted concentration of half-maximal effect). The settings on record: U2OS GR-GFP nuclear translocation, laser cytometry, 2 h.
Sequence of Glucocorticoid receptor (Homo sapiens) (P04150 whole entry, looked up): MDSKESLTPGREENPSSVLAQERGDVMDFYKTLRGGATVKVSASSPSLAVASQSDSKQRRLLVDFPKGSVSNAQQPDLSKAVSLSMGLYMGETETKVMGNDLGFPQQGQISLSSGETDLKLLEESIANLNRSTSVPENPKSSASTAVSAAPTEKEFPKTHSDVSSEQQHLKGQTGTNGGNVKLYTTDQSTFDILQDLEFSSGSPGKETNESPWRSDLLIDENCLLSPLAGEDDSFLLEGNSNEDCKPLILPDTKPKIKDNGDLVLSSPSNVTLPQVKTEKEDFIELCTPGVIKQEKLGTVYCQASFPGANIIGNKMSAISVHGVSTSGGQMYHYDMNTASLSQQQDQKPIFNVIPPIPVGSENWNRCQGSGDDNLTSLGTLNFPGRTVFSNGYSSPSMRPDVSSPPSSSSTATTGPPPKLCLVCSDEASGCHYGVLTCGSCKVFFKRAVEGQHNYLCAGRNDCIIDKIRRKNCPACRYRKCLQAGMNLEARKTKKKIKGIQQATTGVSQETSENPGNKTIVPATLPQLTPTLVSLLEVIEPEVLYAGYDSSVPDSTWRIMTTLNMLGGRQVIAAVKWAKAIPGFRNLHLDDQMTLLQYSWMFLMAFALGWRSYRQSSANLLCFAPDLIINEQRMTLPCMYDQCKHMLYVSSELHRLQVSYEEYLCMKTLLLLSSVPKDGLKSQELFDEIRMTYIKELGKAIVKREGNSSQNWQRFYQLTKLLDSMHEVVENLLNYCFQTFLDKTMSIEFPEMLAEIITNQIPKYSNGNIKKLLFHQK
The target is the same in assay [6]. The assay is described as follows: GR-EFC Redistribution (AID 451; calls by dose curve; note: potency is the fitted concentration of half-maximal effect). As to conditions: CHO-K1 GR-EFC translocation, beta-gal luminescence, 2 h. The gist of the method:
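CHO-K1 cells stably expressing nuclear-localized β-gal enzyme acceptor and GR fused C-terminally to the enzyme donor fragment; ligand-driven nuclear translocation restores β-gal by complementation. Compounds titrated up to 46 uM final, 2 h at 37 °C; luminescence read.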

The target of assay [7] is Mitogen-activated protein kinase 10 (Mus musculus) (UniProt Q61831). Description: JNK3 AlphaScreen Assay (AID 530; active = well fitted curve in either direction with a large enough effect, not every such curve was filed as active;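 note: kinase came from lysate of stimulated human HepG2 cells; signal reports phosphorylation of biotinylated GST-cJun 1-79 at Ser73 with 10 µM ATP; % is set by controls: 0 for no effect and ±100 for the full control effect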). The settings on record: JNK3 lysate, c-Jun phosphorylation; series mostly up to 57.1 µM. The gist of the method: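 Inhibitors reduce antibody binding to phosphorylated biotin-cJun, lowering AlphaScreen luminescence. Lysates from HepG2 cells pre-activated by IL-1beta plus TNF-alpha supplied JNK3; compounds were titrated.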

The target of assay [8] is Guanine nucleotide-binding protein G(i) subunit alpha-1 (Homo sapiens) (UniProt P63096). Description: qHTS Assay for Inhibitors of RGS12 GoLoco Motif Activity (Green Fluorophore) (AID 879).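 Note: 0% = labeled peptide with Gαi1 and full inhibition = labeled peptide alone without protein; negative values mean loss of peptide binding seen as reduced polarization.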 As to conditions: Galphai1/FITC-RGS12 GoLoco peptide, fluorescence polarization; series mostly up to 57.1 µM. A digest of the protocol:
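Fluorescence polarization assay: 50 nM Gαi1 with 10 nM FITC-labeled RGS12 GoLoco peptide in 10 mM Tris pH 7.5, 150 mM NaCl, 0.1 mM GDP, 0.05% NP40, 10 min at room temperature with compound.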
Background: qHTS replaces the single test concentration by a dilution series.

The target of assay [9] is Cytochrome P450 2C9 (Homo sapiens) (UniProt P11712). The assay is described as follows: qHTS Assay for Inhibitors and Substrates of Cytochrome P450 2C9 (AID 883). Note: % is set by controls: 0 for no effect and ±100 for the full control effect; nearly all actives have a fitted effect of over 60% in size. As to conditions: recombinant CYP2C9, luciferin-H luminescence, 60 min; series mostly up to 57.1 µM. The gist of the method:
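Human CYP2C9 (10nM) hydroxylated Luciferin-H (100uM, at its KM) to luciferin in 25mM KPO4. Compound was preincubated 10 min at 37C, then NADPH regeneration started a 60 min reaction at 37C. Luminescence was read after detection reagent, normalized to 57uM sulphaphenazole.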

In assay [10] the target is Cytochrome P450 3A4 (Homo sapiens) (UniProt P08684). Description: qHTS Assay for Activators of Cytochrome P450 3A4 (AID 885). Note: nearly all actives have a fitted effect of over 65% in size. As to conditions: recombinant CYP3A4, Luciferin-PPXE luminescence, 60 min; series mostly up to 57.1 µM. The gist of the method: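 20nM CYP3A4 + 25uM Luciferin-PPXE (=KM), 200mM KPO4; cpd 10 min RT; NADPH regen, 60 min RT; stop w/ detection buffer, 20 min; luminescence. Normalized to 57 uM ketoconazole.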
Sequence of Cytochrome P450 3A4 (Homo sapiens) (P08684 whole entry, looked up): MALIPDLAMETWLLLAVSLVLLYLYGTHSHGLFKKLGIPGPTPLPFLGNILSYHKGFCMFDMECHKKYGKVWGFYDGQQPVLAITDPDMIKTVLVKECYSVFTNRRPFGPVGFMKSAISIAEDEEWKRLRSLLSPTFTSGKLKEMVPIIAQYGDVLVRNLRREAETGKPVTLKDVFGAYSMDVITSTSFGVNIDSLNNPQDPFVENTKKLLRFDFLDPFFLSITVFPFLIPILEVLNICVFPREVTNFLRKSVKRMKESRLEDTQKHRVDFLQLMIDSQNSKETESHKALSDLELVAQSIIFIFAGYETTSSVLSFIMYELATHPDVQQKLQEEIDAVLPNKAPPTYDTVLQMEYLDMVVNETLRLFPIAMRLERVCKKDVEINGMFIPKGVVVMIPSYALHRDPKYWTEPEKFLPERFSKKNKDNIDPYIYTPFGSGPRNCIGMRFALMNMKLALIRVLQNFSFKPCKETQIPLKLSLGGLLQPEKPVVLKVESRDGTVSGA

Assay [11] addresses Cytochrome P450 2D6 (Homo sapiens) (UniProt P10635). The assay is described as follows: qHTS Assay for Inhibitors and Substrates of Cytochrome P450 2D6 (AID 891).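 Note: luciferin methyl ether substrate demethylated by CYP2D6 with NADPH regeneration; % is set by controls: 0 for no effect and ±100 for the full control effect; nearly all actives have a fitted effect of over 60% in size.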 The settings on record: recombinant CYP2D6, luciferin-ME EGE luminescence; series mostly up to 57.1 µM. A digest of the protocol:
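Human CYP2D6 (5 nM) with 30 uM Luciferin-ME EGE (at Km) in 100 mM KPO4, compound preincubated 10 min, then NADPH regeneration system for 60 min at room temperature. Luciferin read by luminescence; normalized to 1.43 uM quinidine.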

For assay [12], the target named is Cytochrome P450 2C19 (Homo sapiens) (UniProt P33261). Description: qHTS Assay for Inhibitors and Substrates of Cytochrome P450 2C19 (AID 899). Note: % is set by controls: 0 for no effect and ±100 for the full control effect; nearly all actives have a fitted effect of over 60% in size. As to conditions: recombinant CYP2C19, luciferin-H EGE luminescence; series mostly up to 57.1 µM. A digest of the protocol:
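Human CYP2C19 (5nM) with Luciferin-H EGE at 10uM (its KM) in 50mM KPO4 was preincubated with compound for 10 min at 37C. NADPH regeneration started a 60 min 37C reaction. Luciferin was read by luminescence, normalized to 57uM ketoconazole.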

A short description of assay [13]: Confirmation and Secondary Assay for Modulators of Hemoglobin Beta Chain Splicing at IVS2 654 locus (AID 910).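 Note: per-well total GFP intensity by laser scanning cytometry after 2-day treatment; % of control where 0% means no effect.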 As to conditions: HeLa EGFP-654 splicing reporter, GFP fluorescence, 48 h; series mostly up to 46.1 µM. A digest of the protocol:
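HeLa cells stably carrying EGFP interrupted by mutant beta-globin IVS2-654 intron (CMV-driven) were treated with compound for 2 days at 37C; corrected splicing was scored as total peak GFP intensity per well (488 nm excitation, 500-520 nm emission).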

A short description of assay [14]: qHTS Assay for Identification of Small Molecule Agonists for Thrombopoietin (TPO) Signaling Pathway (AID 917). Note: % is set by controls: 0 for no effect and ±100 for the full control effect. The settings on record: TPO signaling pathway reporter cells, agonist qHTS, stimulated with TPO at its EC50; series mostly up to 38.5 µM. A digest of the protocol:
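IL-3-dependent murine pro-B Ba/F3 cells, stably transfected with human TPO receptor and GpIIb-promoter luciferase, are incubated 24 hrs at 37 C with test compound and 26 pM TPO; luciferase signal is read after 10 min at room temperature.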

Assay [15] can be described thus: Confirmation and Secondary Assay for Modulators of Hemoglobin Beta Chain Splicing at IVS2 705 locus (AID 930).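 Note: GFP fluorescence per well restored by corrected splicing of the IVS2-705 intron in EGFP; % of control where 0% means no effect.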 As to conditions: HeLa EGFP-705 splicing reporter, GFP fluorescence, 48 h; series mostly up to 46.1 µM. The gist of the method: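 Secondary splice-site specificity test uses HeLa expressing CMV-driven EGFP interrupted by IVS2-705; cells were treated 2 days at 37C with 500 nM antisense PNA as positive control.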

The target in assay [16] is Muscarinic acetylcholine receptor M1 (Rattus norvegicus) (UniProt P08482). The assay is described as follows: qHTS Assay for Antagonists of Acetylcholine Muscarinic M1 Receptor: Measurement of IP-One Response (AID 944). Note: nearly all actives have a fitted effect of over 75% in size. The settings on record: CHO-M1 cells, IP-One HTRF, antagonist mode; series mostly up to 46.1 µM. The gist of the method:
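M1-CHO (rat), 2000 cells/well, overnight recovery; cpd 10 min; carbachol EC80 (200 nM), 30 min, HEPES buffer + 50 mM LiCl pH 7.4; IP-One HTRF, Ex 337, Em 620/665 nm.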

Assay [17] concerns the target Pyruvate kinase (Leishmania mexicana) (UniProt Q27686). The assay is described as follows: qHTS Validation Assay for Inhibitors of Leishmania Mexicana Pyruvate Kinase (AID 945).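 Note: 0% = DMSO only neutral control wells.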 As to conditions: purified L. mexicana pyruvate kinase, enzyme activity, E451W mutant enzyme; series mostly up to 57.5 µM. A digest of the protocol:
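Read-out: luminescence from PKLight stop/detection reagent, data normalized to DMSO. Reaction: 0.2 nM E451W LmPYK, 0.5 mM PEP, 0.1 mM ADP, pH 7.2, 1 h room temperature.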

The target in assay [18] is Pyruvate kinase PKM (Homo sapiens) (UniProt P14618). The assay is described as follows: qHTS Assay for Activators of Human Muscle Pyruvate Kinase (AID 954; active = well fitted curve in the direction sought with a large enough effect, not every such curve was filed as active;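 note: 0% = uninhibited enzyme and -100% = no enzyme or full thiadiazolimine inhibition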). The settings on record: purified human muscle pyruvate kinase, luciferase-coupled luminescence, 1 h; series mostly up to 57.5 µM. A digest of the protocol:
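Luminescence from a luciferase ATP-detection/stop reagent reported PKM2 activity. Reactions contained 0.1 nM purified human enzyme, 0.5 mM PEP, 0.1 mM ADP and 7 mM MgCl2 at pH 7.2, run 1 h at RT.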

Assay [19] has as its target Alpha-galactosidase A (Homo sapiens) (UniProt P06280). Description: Counterscreen for Glucocerebrosidase Inhibitors: qHTS Assay for Human alpha-Galactosidase at pH 4.5 (AID 992). Note: 0% is about no effect. As to conditions: purified enzyme, fluorogenic substrate; series mostly up to 76.9 µM. A digest of the protocol:
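Enzyme at 2 nM final was combined with compound (0.7 nM to 77 uM) and 80 uM 4-methylumbelliferyl alpha-D-galactopyranoside in 50 mM citric acid, 0.005% Tween-20, pH 4.5. After 20 min at room temperature, fluorescence was read (Ex 365/Em 440 nm); AC50 came from Hill fits.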

Assay [20] has as its target alpha-glucosidase (Oryza sativa, rice) (UniProt Q653V4). Description: Counterscreen for Glucocerebrosidase Inhibitors: qHTS Assay for Rice alpha-Glucosidase at pH 5.0 (AID 997).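 Note: 0% = full activity with enzyme and -100% = basal without enzyme.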 The settings on record: rice alpha-glucosidase enzyme activity; series mostly up to 76.9 µM. The gist of the method:
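Rice alpha-glucosidase (4 nM final) with 400 uM 4-methylumbelliferyl-alpha-D-glucopyranoside in citrate buffer pH 5.0, 20 min at room temperature, stopped at pH 10; fluorescence 365/440 nm, compounds 0.7 nM–77 uM, AC50 from Hill fits.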
(A counterscreen serves to expose hits that act by an unwanted route or on another target.)

Assay [21] has as its target DNA dC->dU-editing enzyme APOBEC-3G (Homo sapiens) (UniProt Q9HC16). The assay is described as follows: qHTS for inhibitors of Vif-A3G interactions: Validation (AID 588379). Note: 0% is about no effect. As to conditions: Vif-A3G protein interaction assay; series mostly up to 46.1 µM. The gist of the method:
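HeLa cells stably expressing Vif and A3G-eYFP, 700 cells/well, incubated overnight at 37 deg C, then exposed to compound overnight at 37 deg C. Inhibition of Vif-mediated degradation read as increased yellow fluorescence (Ex 488/Em 500-530) by laser-scanning cytometry.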

The subject of assay [22] is Zika virus NS2B-NS3 protease. The assay is described as follows: Primary screen GU AMC qHTS for Zika virus inhibitors (AID 1347154).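 Note: 0% = no-inhibitor control and -100% = no-enzyme control; nearly all actives have a fitted effect of over 70% in size.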 As to conditions: Zika NS2B-NS3 unlinked protease, AMC fluorogenic substrate; series mostly up to 54.1 µM. A digest of the protocol: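 Unlinked Zika NS2B hydrophilic domain/NS3 protease domain noncovalent complex (25 nM final) in 10 mM Tris-HCl pH 8.0, 0.01% Tween 20, with AMC peptide substrate. Fluorescence (ex 340, em 450 nm) change over 15 min, room temperature; percent inhibition fitted to 4-parameter Hill equation.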

Assay [23] is described as follows: Primary qHTS for small molecule stabilizers of the endoplasmic reticulum resident proteome: Secreted ER Calcium Modulated Protein (SERCaMP) assay (AID 1508630). Note: % is set by controls: 0 for no effect and ±100 for the full control effect. The settings on record: SH-SY5Y GLuc-SERCaMP (Gaussia luciferase released on ER calcium loss) secretion, thapsigargin, luminescence; series mostly up to 38.4 µM. A digest of the protocol:
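GLuc-SERCaMP-expressing SH-SY5Y cells, pretreated 16 h with compound, are challenged with thapsigargin to empty ER calcium stores; after 4 h, coelenterazine is added directly to the medium and luminescence is imaged.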

Where “and” joins values, the source holds several entries; their conditions need not be identical. Equal entries are not always repeated. Unmarked numbers belong to inactive results. Records with an inconclusive call do not appear. Calls of active or inactive are those of the source. Unless noted, calls come from the whole dose curve; as a rule, active = well fitted curve in the direction sought with a large enough effect; inconclusive = small, poorly fitted or top-dose-only effect, or another doubt; inactive = no such curve, though single readings can be large; an effect the other way counts as inactive or inconclusive. Where only a bound is given, the exact number is not on record here.

Sequence of Cytochrome P450 1A2 (Homo sapiens) (P05177 whole entry, looked up): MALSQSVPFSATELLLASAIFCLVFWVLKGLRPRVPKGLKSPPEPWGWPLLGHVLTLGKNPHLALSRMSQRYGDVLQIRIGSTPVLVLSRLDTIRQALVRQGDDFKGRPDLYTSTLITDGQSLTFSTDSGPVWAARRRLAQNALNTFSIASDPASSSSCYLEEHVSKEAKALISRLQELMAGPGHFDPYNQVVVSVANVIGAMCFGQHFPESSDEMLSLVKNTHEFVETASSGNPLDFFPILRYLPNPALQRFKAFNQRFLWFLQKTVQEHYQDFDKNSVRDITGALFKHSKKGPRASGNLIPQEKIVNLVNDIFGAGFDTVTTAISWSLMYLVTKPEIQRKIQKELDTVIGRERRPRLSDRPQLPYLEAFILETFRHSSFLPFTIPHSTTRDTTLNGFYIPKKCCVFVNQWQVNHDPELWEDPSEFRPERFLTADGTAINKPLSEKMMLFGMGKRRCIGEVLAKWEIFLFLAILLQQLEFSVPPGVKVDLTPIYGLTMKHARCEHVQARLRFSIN
Sequence of Muscarinic acetylcholine receptor M1 (Rattus norvegicus) (P08482 whole entry, looked up): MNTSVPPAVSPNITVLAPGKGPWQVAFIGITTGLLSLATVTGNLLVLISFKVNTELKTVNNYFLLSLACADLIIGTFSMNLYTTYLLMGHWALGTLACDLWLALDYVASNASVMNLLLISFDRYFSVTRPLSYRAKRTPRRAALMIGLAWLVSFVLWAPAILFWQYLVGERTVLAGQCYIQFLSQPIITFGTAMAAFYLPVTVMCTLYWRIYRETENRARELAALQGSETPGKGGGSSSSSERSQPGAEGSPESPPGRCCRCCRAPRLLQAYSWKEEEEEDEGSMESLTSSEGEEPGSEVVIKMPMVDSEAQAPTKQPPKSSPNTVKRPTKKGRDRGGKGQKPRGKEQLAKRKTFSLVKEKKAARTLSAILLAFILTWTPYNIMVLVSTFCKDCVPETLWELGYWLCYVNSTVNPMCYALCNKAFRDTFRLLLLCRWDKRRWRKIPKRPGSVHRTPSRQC
Sequence of Alpha-galactosidase A (Homo sapiens) (P06280 whole entry, looked up): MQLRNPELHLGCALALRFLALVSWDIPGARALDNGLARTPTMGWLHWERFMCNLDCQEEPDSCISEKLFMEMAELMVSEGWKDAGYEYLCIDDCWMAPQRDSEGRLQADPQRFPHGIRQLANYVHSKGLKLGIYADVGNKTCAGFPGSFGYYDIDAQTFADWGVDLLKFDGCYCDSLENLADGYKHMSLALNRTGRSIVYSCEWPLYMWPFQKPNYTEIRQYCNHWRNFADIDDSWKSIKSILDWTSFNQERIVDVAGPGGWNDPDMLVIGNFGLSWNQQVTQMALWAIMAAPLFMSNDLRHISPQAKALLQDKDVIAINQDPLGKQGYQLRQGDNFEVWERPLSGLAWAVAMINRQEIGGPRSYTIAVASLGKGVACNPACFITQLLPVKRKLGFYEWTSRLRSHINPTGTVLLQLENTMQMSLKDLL
Sequence of Cytochrome P450 2C19 (Homo sapiens) (P33261 whole entry, looked up): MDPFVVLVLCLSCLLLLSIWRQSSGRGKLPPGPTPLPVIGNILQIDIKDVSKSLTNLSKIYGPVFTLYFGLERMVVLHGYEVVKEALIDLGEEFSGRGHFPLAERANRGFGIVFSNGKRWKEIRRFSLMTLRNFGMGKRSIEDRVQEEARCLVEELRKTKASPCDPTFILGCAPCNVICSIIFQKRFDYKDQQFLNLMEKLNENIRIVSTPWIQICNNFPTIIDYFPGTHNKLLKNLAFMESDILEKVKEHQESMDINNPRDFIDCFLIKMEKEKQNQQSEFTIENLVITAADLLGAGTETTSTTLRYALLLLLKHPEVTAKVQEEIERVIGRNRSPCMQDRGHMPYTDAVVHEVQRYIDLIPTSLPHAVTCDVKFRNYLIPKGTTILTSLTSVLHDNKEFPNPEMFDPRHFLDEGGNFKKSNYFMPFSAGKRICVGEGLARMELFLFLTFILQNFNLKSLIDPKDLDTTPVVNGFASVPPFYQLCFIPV
Sequence of DNA dC->dU-editing enzyme APOBEC-3G (Homo sapiens) (Q9HC16 whole entry, looked up): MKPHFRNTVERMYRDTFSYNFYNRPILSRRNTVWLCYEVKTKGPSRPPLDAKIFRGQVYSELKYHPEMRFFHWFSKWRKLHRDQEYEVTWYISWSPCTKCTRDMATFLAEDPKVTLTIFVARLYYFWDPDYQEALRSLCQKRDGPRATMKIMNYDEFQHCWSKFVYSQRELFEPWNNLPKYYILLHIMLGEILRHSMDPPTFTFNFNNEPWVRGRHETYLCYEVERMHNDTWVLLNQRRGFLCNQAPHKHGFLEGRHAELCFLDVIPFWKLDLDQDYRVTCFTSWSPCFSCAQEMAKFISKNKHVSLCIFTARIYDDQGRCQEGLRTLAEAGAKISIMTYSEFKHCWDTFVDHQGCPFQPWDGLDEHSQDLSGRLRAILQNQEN
Sequence of Pyruvate kinase PKM (Homo sapiens) (P14618 whole entry, looked up): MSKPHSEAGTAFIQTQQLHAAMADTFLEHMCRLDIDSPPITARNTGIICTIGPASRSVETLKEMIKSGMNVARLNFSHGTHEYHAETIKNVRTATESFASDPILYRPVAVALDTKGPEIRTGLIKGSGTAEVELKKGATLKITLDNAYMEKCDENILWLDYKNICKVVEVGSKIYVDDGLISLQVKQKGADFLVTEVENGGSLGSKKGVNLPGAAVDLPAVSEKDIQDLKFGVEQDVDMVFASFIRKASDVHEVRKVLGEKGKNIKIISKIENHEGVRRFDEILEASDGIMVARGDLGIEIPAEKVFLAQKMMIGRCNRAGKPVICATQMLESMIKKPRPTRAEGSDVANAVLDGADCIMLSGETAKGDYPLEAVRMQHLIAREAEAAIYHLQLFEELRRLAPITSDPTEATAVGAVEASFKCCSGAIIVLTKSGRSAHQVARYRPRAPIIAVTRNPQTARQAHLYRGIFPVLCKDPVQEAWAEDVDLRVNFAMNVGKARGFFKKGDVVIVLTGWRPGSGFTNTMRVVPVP
Sequence of Cytochrome P450 2D6 (Homo sapiens) (P10635 whole entry, looked up): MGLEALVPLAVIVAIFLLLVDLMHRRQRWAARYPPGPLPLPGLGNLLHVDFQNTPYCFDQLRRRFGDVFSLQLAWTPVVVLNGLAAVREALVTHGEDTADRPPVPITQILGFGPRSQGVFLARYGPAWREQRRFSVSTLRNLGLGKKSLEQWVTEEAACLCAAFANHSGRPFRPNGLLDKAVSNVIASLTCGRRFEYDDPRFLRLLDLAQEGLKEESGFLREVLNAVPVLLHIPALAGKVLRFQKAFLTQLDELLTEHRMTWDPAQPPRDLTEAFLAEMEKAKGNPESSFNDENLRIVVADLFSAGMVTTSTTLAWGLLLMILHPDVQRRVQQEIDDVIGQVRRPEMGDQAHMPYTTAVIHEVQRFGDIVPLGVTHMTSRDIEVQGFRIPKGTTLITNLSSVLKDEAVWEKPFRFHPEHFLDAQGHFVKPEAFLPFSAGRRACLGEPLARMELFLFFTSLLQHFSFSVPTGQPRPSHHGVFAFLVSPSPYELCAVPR
Sequence of Guanine nucleotide-binding protein G(i) subunit alpha-1 (Homo sapiens) (P63096 whole entry, looked up): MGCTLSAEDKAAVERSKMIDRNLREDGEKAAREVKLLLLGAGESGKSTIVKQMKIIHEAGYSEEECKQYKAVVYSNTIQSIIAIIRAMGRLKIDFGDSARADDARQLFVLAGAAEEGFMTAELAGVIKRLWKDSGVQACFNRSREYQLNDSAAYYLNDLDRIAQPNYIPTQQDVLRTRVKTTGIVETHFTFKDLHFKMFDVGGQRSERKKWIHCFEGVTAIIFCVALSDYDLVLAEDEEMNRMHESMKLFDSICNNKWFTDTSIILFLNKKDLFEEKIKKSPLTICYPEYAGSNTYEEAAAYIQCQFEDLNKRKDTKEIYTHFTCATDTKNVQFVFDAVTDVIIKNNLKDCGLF

With `CCCCOc1cc(C[C@@H]2CNC(=O)N2)ccc1OC`, the activity change, negative = inhibition in [1] is -11.4%; in [3], -19.1%. Also, the Potency is 12.6 µM (active) and 10 µM (active) in assay [2]; over 46 µM in assay [5]; over 46 µM in [6]. Moreover, the activity, negative = inhibition in [4] was 24.5%. Besides, the Potency entry in [7], in assay [9], in assay [10], in assay [11], in assay [12] and in assay [14] was “inactive” in each case. Besides, the Potency entry in assay [16], in assay [17], in assay [21], in assay [22] and in [23] was “inactive” in each case. The call in assay [8], in assay [13], in assay [15], in assay [18], in [19] and in assay [20] was inactive.

The record behind these values is PubChem BioAssay (NCATS).
